The structures appear in SMILES notation. Out of some 4,000 compounds screened, about 60 (2%) were called active.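 The calls were made as follows: active = duplicate-averaged calcium fluorescence ratio at least three times the standard deviation of buffer wells, a nonspecific response in parental cells; inactive = the rest.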 The entries come from a sample that favours actives as a whole.

This test is described as follows: calcium flux effects in cells lacking MrgX1 – parental HEK293 cells, Fluo-4 calcium flux, counter-screen for MrgX1 antagonist project, confirmation (AID 624111). The following applies: parental HEK293, Fluo-4 calcium fluorescence, FDSS; at 10 µM. In general terms: A change in cytosolic calcium serves as a functional read-out for many receptors and channels.
As for `COc1ccc(OC)c(Nc2nc3ccccc3n3cnnc23)c1`, the fluorescence ratio F(max-min)/F0 result was “inactive”.
Regarding `CC1CCCCN1S(=O)(=O)c1ccc(C(=O)Nc2nnc(-c3cccs3)o2)cc1` (stereo not drawn), the fluorescence ratio F(max-min)/F0 result is “inactive”.
`CCOC(=O)c1c(NC(=O)CNC2CCCc3ccccc32)sc(C(N)=O)c1C` (stereo not drawn): the fluorescence ratio F(max-min)/F0 result is “inactive”.
For the compound `Cc1cccc(NC(=O)COc2ccccc2C)n1`, the fluorescence ratio F(max-min)/F0 result was “inactive”.
Turning to `CCc1nnc(NC(=O)CSc2nc3c(c(=O)n2-c2ccccc2OC)SCC3)s1`, the fluorescence ratio F(max-min)/F0 entry was “inactive”.
Under `CC(C)CC(=O)N/C(N)=N/c1nc2ccccc2s1` stands “inactive”; under `COc1ccc(OC)c(C(=O)c2ccc(Cl)cc2)c1`, “inactive”.
The same measure for `COc1cccc(CCNC(=O)COc2cccc3c2OC(C)(C)C3)c1`: “inactive”; for `CCN(CC)CC(=O)Nc1nn(-c2ccccc2)nc1C(N)=O`: “inactive”.
On to `COc1ccc(S(=O)(=O)N2CCN(C(=O)NC3CCCCC3)CC2)cc1`, for which the fluorescence ratio F(max-min)/F0 entry was “inactive”.
The same measure for `COc1cc(C)c(C)cc1S(=O)(=O)N1CCCc2ccccc21`: “inactive”.
Under `O=C(Nc1ccccc1)c1nnsc1S(=O)(=O)c1ccc(Cl)cc1` stands “inactive”; under `COc1ccccc1Oc1nc(-c2cccnc2)nc2ccccc12`, “inactive”; under `C=CCSc1nc(Cc2ccc(Cl)cc2)nc2ccccc12`, “inactive”.
The same measure for `CCC(C)Sc1nc(C)nc2c1c(=O)n(C)c(=O)n2C` (stereo not drawn): “inactive”; for `CC(Oc1ccc(F)cc1)C(=O)Nc1ccccc1C(=O)NC1CC1` (stereo not drawn): “inactive”.
On to `CC(C)(C)Nc1c(-c2cccs2)nc2ccccn12`, for which the fluorescence ratio F(max-min)/F0 result is “inactive”.
The same measure for `CC(=O)N(C1=C(Cl)C(=O)c2ccccc2C1=O)c1ccc(C(=O)O)cc1`: “inactive”; for `COCC(C)NC(=O)c1ccc(Cl)c(Cl)c1` (stereo not drawn): “inactive”; for `O=C(CN1CCN(c2ccc(Cl)cc2)CC1)N1CCCC1`: “inactive”.
The same measure for `O=C1C(=O)N(CC2COc3ccccc3O2)c2ccccc21` (stereo not drawn): “inactive”.
Under `CCc1ccc(N(CC(=O)Nc2sc3c(c2C(=O)OC)CCCC3)S(C)(=O)=O)cc1` stands “inactive”; under `Cc1cc2ncn(CCCCOc3ccccc3)c2cc1C`, “inactive”; under `CCCCC(=O)Nc1ccc2c(c1)C(=O)NC2=O`, “inactive”.
For the compound `O=C(COC(=O)c1ccc(NS(=O)(=O)c2cccs2)cc1O)Nc1ccc(F)cc1`, the fluorescence ratio F(max-min)/F0 result is “inactive”.
Under `COc1ccccc1N(CC(=O)N1CCCCC1)S(=O)(=O)c1ccccc1` stands “inactive”.
For `O=C(COC(=O)C1CCN(S(=O)(=O)c2ccc3c(c2)OCCO3)CC1)Nc1ccccc1OC(F)F`, the fluorescence ratio F(max-min)/F0 result was “inactive”.
Under `CCC1CCCCN1CCNC(=O)c1[nH]c(C)c(C(C)=O)c1C` (stereo not drawn) stands “inactive”; under `Cc1ccc(Cc2cnc(N)s2)o1`, “inactive”.
Under `Cc1ccc(CS(=O)(=O)c2ncc(Cl)c(C(=O)Nc3nnc(C)s3)n2)cc1` stands “inactive”.
Under `CCS(=O)(=O)c1ccc2c(c1)N(S(=O)(=O)c1ccccc1)CC(C(=O)O)O2` (stereo not drawn) stands “inactive”.
`O=C(Cn1c(-c2cncs2)nc2ccccc21)NC1CCCC1`: the fluorescence ratio F(max-min)/F0 result was “inactive”.
The same measure for `Cc1c(C(=O)N2CCCc3ccccc32)sc2nc(-c3ccccc3)cn12`: “inactive”.
For the compound `Brc1ccccc1C1Nc2cccc3cccc(c23)N1`, the fluorescence ratio F(max-min)/F0 result was “inactive”.
As for `CC1(C)CC2CC(C)(CN2c2ncnc3ccc(Br)cc23)C1` (stereo not drawn), the fluorescence ratio F(max-min)/F0 result was “inactive”.
The same measure for `Cc1ccc2c(C)c(C(=O)N(C)CCC3CCCCO3)oc2c1C` (stereo not drawn): “inactive”.
The same measure for `CC(C)CNc1ncnc2c1cnn2Cc1ccc(Cl)cc1`: “inactive”.
The same measure for `CN1C(CC(=O)Nc2ccc(Br)cc2)c2ccccc2CC1(C)C` (stereo not drawn): “inactive”; for `COC(=O)c1sccc1NS(=O)(=O)c1ccc(F)cc1F`: “inactive”; for `O=c1c2cc(Br)ccc2nc(-c2cccc(Cl)c2)n1O`: “inactive”.
In the case of `Nc1cc(OC(=O)c2ccccc2Br)nn1S(=O)(=O)c1ccccc1`, the fluorescence ratio F(max-min)/F0 result is “inactive”.
The same measure for `NC(=O)c1c(Nc2nc3c(F)cccc3s2)sc2c1CCCC2`: “inactive”.
Under `CCOC(=O)N1CCN(C(=O)COCc2cc(-c3ccc4c(c3)OCO4)on2)CC1` stands “inactive”; under `CCOC(=O)CNC(=O)CSc1nc2cccnc2n1CC`, “inactive”.
As for `Cc1ccc2nc(-c3ccc(NC(=O)CN(C)S(=O)(=O)c4ccccc4)cc3)sc2c1`, the fluorescence ratio F(max-min)/F0 result is “inactive”.
Under `CCOc1ccc2nc(/N=C/c3nc(-c4ccccc4)oc3O)sc2c1` stands 0.438 (active); under `CC(=O)N(C)c1ccc(NC(=O)C(F)(F)F)cc1`, “inactive”; under `CCOc1cc(-c2conc2N)cc(OCC)c1OCC`, “inactive”.
Under `COc1ccc(-c2cc(C(F)(F)F)nc(S(C)(=O)=O)n2)cc1OC` stands “inactive”; under `O=C(CSc1c2c(nc3ccc(Cl)cc13)CCCC2)NCc1ccco1`, “inactive”.
Under `O=C(CN1CCN(c2ccccn2)CC1)NC1CCCCC1` stands “inactive”.
On to `Cc1cccn2c(=O)c(/C=C3\SC(=S)N(CC(C)C)C3=O)c(NCCCOC(C)C)nc12`, for which the fluorescence ratio F(max-min)/F0 was 0.164 (active).
Under `O=C(Nc1nnc(-c2ccccc2)o1)c1cc(-c2cccs2)nc2ccccc12` stands “inactive”; under `CCCc1nc2c(c(=O)c3ccccc3n2C)c(=O)n1C1CCCCCC1`, “inactive”; under `OCc1ccc(OCCCOc2cccc3cccnc23)cc1`, “inactive”.
The same measure for `Cc1cccc(NC(=O)C(C)N2C(=O)C3C4CC(C(Br)C4Br)C3C2=O)c1` (stereo not drawn): “inactive”; for `CC(C)NC(=S)Nc1cccc2cnccc12`: “inactive”; for `O=C(NC1CCCCC1)C1c2ccccc2C(=O)N1Cc1ccco1` (stereo not drawn): “inactive”.
As to `COc1ccc(C(=O)Nc2c(N)nc(SCC(=O)N3CCC(C)CC3)[nH]c2=O)cc1OC`, the fluorescence ratio F(max-min)/F0 result was “inactive”.
Under `COCCNC(=O)C1CCN(S(=O)(=O)c2ccc3c(c2)OCCO3)CC1` stands “inactive”.
The same measure for `CCN(c1cccc(C)c1)S(=O)(=O)c1ccc(-c2coc(C)n2)cc1`: “inactive”.
The same measure for `O=C(CSc1ncccn1)NC(=O)NCc1ccccc1`: “inactive”; for `CN1/C(=C\C=C2\N=C(c3ccc(F)cc3)OC2=O)C(C)(C)c2ccccc21`: “inactive”.
For `Cc1nc2ccccc2cc1OCc1ccc(F)cc1`, the fluorescence ratio F(max-min)/F0 result is “inactive”.
Consider `FC(F)(F)c1cc(-c2cccs2)nc(NCc2ccco2)n1`, for which the fluorescence ratio F(max-min)/F0 result was “inactive”.
In the case of `O=C(CC(O)(C(F)(F)F)C(F)(F)F)Nc1ccc(Cl)c(Cl)c1`, the fluorescence ratio F(max-min)/F0 entry is “inactive”.
Under `O=C(Nc1ccccc1Cl)N1CCN(c2ccc3nncn3n2)CC1` stands “inactive”.
The same measure for `CCc1cc2c(SCC(=O)Nc3ncc(Cl)c(C)c3Cl)ncnc2s1`: “inactive”.
The same measure for `COC(=O)c1ccc(COC(=O)C2CCN(S(=O)(=O)c3c(Cl)cccc3Cl)CC2)o1`: “inactive”; for `Cc1nonc1C1CCCN1Cc1nc(-c2ccc(F)cc2F)oc1C` (stereo not drawn): “inactive”.
Consider `CCCc1cc(=S)n2c([nH]c3ccccc32)c1C#N`, for which the fluorescence ratio F(max-min)/F0 result is “inactive”.
Under `O=C(c1ccc(O)cc1)c1ccc(C(=O)O)c(C(=O)O)c1` stands “inactive”; under `CCOc1ccc(C2=CC(c3ccccc3)n3ncnc3N2)cc1` (stereo not drawn), “inactive”; under `C(=N\n1cnnc1)/c1cccnc1`, “inactive”.
Under `CCOC(=O)C1=C(O)/C(=C/c2cc(C)n(-c3ccccc3)c2C)N=C1C` stands “inactive”.
Under `c1ccc(-c2[nH]ncc2-c2nc3ccccc3[nH]2)cc1` stands “inactive”.
With `Cc1nccn1CCC1CCCCN1C(=O)CCc1nnc(-c2ccsc2)o1` (stereo not drawn), the fluorescence ratio F(max-min)/F0 result is “inactive”.
Under `Cc1nn(-c2ccccc2)c(C)c1NC(=O)COc1ccc(Cl)cc1Cl` stands “inactive”.
Regarding `O=C(Nc1ccccc1N1CCOCC1)c1csc2c1CCCC2`, the fluorescence ratio F(max-min)/F0 result is “inactive”.
Under `CCOC(=O)Nc1ccc2c(c1)N(C(=O)CCN1CCN(CCO)CC1)c1ccccc1CC2` stands “inactive”; under `CC(C)OCCCNc1ncnc2c1[nH]c1ccc(F)cc12`, “inactive”.
The same measure for `O=C(Nc1ccccc1N1CCCCC1)c1ccc2nccnc2c1`: “inactive”; for `Cc1cc(C)n(CCNC(=O)CC2C(=O)NCCN2Cc2ccc(C)o2)n1` (stereo not drawn): “inactive”; for `CC1CCN(S(=O)(=O)c2nnc(NC(=O)COc3ccccc3F)s2)CC1`: “inactive”.
The same measure for `Cc1ccc2c(c1)c1ncnc(N3CCc4ccccc4C3)c1n2C`: “inactive”; for `COc1ccc(C(=O)CSc2n[nH]c(N)n2)cc1`: “inactive”; for `CCN(CC)c1ccc2oc(=O)c(C)nc2c1`: 0.549 (active).
Take `CCC(C)c1ccccc1N1CC(C(=O)N2CCN(S(=O)(=O)c3ccc(F)cc3)CC2)CC1=O` (stereo not drawn): the fluorescence ratio F(max-min)/F0 entry was “inactive”.
As for `Cc1nn(C(=O)c2ccoc2C)c(N)c1-c1ccccc1`, the fluorescence ratio F(max-min)/F0 result is “inactive”.
Regarding `Cc1cccc(Cn2cnc3c(N)c(C)c(C)cc32)c1`, the fluorescence ratio F(max-min)/F0 entry was “inactive”.
Under `CCOC(=O)c1c(C)[nH]c(=S)c(C#N)c1-c1ccccc1` stands “inactive”; under `CCNC(=O)c1c(O)c2cccc3c2n(c1=O)CC3`, “inactive”.
The same measure for `CCCc1[nH]nc2c1C(c1ccc(Br)s1)C(C#N)=C(N)O2` (stereo not drawn): “inactive”.

The values are drawn from PubChem BioAssay AID624111 (Johns Hopkins Ion Channel Center, 2012).
